# From ChEMBL document CHEMBL1961873, “Compounds: GSK PKIS; Assays: Nanosyn kinase panel” (2012)
# How the values were obtained:
# [1] = biological target: Sphingosine kinase 1 (Homo sapiens) (UniProt Q9NYA1); conditions: at 1 µM;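 note: mean SPHK1 inhibition value reported from the GSK PKIS kinase panel screen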
# [2] = biological target: T1, Sphingosine kinase 2 (Homo sapiens) (UniProt Q9NRA0); conditions: at 0.1 µM
# T1 sequence (whole entry): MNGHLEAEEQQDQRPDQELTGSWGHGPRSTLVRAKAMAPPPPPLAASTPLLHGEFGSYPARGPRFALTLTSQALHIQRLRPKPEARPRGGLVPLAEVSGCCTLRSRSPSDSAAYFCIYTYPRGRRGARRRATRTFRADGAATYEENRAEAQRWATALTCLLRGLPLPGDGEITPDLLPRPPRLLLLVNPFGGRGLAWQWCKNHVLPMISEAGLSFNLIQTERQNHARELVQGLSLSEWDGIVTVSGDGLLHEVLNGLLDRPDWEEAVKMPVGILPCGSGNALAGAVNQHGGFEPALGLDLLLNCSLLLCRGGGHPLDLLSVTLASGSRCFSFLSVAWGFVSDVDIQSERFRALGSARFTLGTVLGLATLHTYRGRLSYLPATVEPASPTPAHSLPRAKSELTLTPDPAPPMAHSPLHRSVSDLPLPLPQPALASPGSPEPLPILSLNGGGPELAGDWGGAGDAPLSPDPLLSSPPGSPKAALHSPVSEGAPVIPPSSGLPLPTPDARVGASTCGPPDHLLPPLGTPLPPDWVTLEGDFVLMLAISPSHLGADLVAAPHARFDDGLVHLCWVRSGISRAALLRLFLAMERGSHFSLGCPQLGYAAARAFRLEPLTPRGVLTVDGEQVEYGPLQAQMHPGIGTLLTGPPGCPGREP
# [3] = biological target: T1, Sphingosine kinase 2 (Homo sapiens); conditions: at 1 µM
# [4] = biological target: Casein kinase II subunit alpha (Homo sapiens) (UniProt P68400); conditions: at 0.1 µM
# Sequence of Casein kinase II subunit alpha (Homo sapiens) (P68400 whole entry, looked up): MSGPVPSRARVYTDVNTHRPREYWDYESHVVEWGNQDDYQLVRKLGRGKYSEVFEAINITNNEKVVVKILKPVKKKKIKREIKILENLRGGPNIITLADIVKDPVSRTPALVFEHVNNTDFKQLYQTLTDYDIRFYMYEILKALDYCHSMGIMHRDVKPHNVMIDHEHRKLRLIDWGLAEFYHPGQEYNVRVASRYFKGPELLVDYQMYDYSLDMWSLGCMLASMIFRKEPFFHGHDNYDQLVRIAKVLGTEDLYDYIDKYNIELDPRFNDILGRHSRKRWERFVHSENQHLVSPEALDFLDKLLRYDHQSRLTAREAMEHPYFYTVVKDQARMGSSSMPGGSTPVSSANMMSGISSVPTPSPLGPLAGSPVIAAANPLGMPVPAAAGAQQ
# [5] = biological target: Casein kinase II subunit alpha (Homo sapiens) (UniProt P68400); conditions: at 1 µM
# [6] = biological target: T2, Inhibitor of nuclear factor kappa-B kinase subunit alpha (Homo sapiens) (UniProt O15111); conditions: at 0.1 µM
# T2 sequence (whole entry): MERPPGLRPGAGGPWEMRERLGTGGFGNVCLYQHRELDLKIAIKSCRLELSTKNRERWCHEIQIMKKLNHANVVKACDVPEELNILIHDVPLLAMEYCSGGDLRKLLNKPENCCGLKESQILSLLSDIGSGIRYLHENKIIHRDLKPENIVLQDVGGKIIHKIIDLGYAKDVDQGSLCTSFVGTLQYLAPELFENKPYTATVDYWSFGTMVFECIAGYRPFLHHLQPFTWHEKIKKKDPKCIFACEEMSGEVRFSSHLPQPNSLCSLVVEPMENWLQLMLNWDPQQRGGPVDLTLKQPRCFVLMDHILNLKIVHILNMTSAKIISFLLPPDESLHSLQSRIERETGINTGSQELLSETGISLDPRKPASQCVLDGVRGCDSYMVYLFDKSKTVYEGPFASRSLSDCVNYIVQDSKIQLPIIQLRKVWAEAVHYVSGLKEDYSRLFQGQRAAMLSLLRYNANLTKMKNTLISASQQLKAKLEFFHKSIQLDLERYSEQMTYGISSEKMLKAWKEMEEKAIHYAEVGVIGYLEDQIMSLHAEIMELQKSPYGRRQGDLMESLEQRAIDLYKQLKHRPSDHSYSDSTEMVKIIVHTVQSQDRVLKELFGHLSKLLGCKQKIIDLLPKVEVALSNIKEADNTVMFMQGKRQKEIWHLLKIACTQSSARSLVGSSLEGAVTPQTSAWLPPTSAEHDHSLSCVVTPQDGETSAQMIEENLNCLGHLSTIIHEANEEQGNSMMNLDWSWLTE
# [7] = biological target: T2, Inhibitor of nuclear factor kappa-B kinase subunit alpha (Homo sapiens); conditions: at 1 µM
# [8] = biological target: T3, Inhibitor of nuclear factor kappa-B kinase subunit beta (Homo sapiens) (UniProt O14920); conditions: at 0.1 µM
# T3 sequence (whole entry): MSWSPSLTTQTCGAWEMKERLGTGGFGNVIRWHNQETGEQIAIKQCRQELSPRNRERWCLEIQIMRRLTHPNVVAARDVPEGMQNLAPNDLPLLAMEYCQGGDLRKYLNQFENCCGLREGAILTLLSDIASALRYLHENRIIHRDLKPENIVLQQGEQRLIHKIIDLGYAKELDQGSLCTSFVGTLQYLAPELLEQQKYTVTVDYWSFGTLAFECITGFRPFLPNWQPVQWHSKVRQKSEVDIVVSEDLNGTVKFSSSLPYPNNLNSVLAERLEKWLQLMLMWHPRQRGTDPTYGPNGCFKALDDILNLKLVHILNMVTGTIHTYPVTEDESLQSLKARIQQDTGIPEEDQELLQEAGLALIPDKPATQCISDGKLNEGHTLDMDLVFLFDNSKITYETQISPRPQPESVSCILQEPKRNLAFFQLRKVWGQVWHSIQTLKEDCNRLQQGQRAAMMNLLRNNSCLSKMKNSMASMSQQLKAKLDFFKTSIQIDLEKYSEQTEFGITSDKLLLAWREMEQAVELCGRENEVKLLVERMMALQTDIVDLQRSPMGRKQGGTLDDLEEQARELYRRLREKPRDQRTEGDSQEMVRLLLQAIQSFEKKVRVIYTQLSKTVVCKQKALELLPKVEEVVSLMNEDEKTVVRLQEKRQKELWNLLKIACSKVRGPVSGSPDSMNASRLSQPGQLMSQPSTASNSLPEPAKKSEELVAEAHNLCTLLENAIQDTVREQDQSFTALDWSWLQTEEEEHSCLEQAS
# [9] = biological target: T3, Inhibitor of nuclear factor kappa-B kinase subunit beta (Homo sapiens); conditions: at 1 µM
# [10] = biological target: T4, Inhibitor of nuclear factor kappa-B kinase subunit epsilon (Homo sapiens) (UniProt Q14164); conditions: at 0.1 µM
# T4 sequence (whole entry): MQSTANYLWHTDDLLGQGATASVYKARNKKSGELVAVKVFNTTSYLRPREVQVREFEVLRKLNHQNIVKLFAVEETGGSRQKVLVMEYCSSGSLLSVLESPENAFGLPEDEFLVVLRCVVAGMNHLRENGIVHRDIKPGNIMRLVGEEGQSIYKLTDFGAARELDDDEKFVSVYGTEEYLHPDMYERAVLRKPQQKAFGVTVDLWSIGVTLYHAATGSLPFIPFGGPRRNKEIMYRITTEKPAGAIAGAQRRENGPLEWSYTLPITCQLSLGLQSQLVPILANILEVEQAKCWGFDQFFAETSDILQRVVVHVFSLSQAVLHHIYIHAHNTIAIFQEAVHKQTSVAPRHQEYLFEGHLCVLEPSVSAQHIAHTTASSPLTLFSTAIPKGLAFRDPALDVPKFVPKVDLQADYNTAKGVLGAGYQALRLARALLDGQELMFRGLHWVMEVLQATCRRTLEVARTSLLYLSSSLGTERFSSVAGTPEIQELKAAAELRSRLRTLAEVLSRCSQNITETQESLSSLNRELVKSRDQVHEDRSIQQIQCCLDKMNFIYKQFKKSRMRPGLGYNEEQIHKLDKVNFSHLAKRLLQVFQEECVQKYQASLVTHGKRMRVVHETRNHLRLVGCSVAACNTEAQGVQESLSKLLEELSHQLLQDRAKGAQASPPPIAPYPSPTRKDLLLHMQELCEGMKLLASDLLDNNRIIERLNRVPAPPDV
# [11] = biological target: T4, Inhibitor of nuclear factor kappa-B kinase subunit epsilon (Homo sapiens); conditions: at 1 µM
# [12] = biological target: T5, Serine/threonine-protein kinase Nek1 (Homo sapiens) (UniProt Q96PY6); conditions: at 0.1 µM
# T5 sequence (whole entry): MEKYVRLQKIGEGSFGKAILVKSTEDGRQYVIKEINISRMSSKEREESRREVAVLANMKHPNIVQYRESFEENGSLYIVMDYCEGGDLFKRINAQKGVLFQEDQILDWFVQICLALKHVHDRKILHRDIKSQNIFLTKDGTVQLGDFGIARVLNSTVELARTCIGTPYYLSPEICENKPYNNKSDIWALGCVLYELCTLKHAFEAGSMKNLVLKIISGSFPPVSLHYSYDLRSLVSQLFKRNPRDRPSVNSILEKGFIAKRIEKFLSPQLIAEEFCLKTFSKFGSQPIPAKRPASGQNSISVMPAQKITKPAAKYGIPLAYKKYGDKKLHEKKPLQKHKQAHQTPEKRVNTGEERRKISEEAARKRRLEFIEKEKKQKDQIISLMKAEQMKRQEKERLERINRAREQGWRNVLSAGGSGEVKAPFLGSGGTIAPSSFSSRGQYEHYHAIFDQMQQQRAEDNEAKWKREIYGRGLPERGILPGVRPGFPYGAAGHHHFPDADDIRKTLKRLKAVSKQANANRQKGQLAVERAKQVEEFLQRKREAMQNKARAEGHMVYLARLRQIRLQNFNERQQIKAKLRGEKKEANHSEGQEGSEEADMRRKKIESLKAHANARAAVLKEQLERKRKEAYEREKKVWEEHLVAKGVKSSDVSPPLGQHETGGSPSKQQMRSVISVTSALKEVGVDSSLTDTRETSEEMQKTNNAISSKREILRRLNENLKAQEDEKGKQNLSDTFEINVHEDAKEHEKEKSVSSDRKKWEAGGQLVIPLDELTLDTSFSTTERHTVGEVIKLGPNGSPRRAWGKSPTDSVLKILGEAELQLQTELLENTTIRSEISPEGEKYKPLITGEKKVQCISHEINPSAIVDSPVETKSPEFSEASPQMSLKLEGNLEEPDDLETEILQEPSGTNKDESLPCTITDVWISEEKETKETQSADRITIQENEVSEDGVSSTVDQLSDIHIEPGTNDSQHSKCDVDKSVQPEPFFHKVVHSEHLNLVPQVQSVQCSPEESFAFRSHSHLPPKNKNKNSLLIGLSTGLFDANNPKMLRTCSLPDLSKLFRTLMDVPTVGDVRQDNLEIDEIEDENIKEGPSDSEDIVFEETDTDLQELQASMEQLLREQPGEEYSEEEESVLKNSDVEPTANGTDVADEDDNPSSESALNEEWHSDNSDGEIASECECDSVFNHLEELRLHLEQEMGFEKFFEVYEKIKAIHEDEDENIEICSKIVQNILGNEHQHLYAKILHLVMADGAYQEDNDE
# [13] = biological target: T5, Serine/threonine-protein kinase Nek1 (Homo sapiens); conditions: at 1 µM
# [14] = biological target: T6, Serine/threonine-protein kinase Nek2 (Homo sapiens) (UniProt P51955); conditions: at 0.1 µM
# T6 sequence (whole entry): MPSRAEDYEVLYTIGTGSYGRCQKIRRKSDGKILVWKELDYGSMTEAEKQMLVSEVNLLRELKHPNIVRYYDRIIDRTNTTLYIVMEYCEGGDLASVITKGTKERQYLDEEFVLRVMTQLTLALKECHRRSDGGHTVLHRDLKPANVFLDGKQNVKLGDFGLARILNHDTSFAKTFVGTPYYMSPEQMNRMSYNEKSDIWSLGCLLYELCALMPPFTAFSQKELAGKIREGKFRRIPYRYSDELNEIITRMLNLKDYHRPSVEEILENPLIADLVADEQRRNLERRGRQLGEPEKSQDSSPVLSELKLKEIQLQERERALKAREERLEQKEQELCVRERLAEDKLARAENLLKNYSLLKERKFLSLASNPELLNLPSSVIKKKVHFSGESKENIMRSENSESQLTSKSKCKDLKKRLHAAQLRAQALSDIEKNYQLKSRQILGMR
# [15] = biological target: T6, Serine/threonine-protein kinase Nek2 (Homo sapiens); conditions: at 1 µM
# [16] = biological target: Serine/threonine-protein kinase Nek6 (Homo sapiens) (UniProt Q9HC98); conditions: at 0.1 µM
# Sequence of Serine/threonine-protein kinase Nek6 (Homo sapiens) (Q9HC98 whole entry): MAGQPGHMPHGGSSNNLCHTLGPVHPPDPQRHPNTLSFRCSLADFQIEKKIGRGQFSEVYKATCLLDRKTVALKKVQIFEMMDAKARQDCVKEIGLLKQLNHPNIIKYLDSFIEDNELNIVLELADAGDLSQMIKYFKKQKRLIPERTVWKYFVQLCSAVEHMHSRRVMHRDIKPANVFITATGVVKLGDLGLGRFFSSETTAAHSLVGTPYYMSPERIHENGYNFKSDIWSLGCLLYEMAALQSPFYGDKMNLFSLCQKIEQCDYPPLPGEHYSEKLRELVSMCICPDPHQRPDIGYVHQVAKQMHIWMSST
# [17] = biological target: Serine/threonine-protein kinase Nek6 (Homo sapiens) (UniProt Q9HC98); conditions: at 1 µM
# [18] = biological target: Serine/threonine-protein kinase Nek7 (Homo sapiens) (UniProt Q8TDX7); conditions: at 0.1 µM
# Sequence of Serine/threonine-protein kinase Nek7 (Homo sapiens) (Q8TDX7 whole entry, looked up): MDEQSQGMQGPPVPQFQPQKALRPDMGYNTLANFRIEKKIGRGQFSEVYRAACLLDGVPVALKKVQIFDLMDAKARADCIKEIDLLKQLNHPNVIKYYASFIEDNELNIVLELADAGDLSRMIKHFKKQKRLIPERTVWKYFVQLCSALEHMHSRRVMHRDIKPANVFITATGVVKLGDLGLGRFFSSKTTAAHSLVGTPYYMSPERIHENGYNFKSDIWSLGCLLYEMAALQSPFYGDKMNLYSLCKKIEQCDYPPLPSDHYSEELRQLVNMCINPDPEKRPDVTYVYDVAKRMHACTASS
# [19] = biological target: Serine/threonine-protein kinase Nek7 (Homo sapiens) (UniProt Q8TDX7); conditions: at 1 µM
# [20] = biological target: T7, Serine/threonine-protein kinase Nek9 (Homo sapiens) (UniProt Q8TD19); conditions: at 0.1 µM;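 note: reported value is the mean percent inhibition of NEK9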
# T7 sequence (whole entry): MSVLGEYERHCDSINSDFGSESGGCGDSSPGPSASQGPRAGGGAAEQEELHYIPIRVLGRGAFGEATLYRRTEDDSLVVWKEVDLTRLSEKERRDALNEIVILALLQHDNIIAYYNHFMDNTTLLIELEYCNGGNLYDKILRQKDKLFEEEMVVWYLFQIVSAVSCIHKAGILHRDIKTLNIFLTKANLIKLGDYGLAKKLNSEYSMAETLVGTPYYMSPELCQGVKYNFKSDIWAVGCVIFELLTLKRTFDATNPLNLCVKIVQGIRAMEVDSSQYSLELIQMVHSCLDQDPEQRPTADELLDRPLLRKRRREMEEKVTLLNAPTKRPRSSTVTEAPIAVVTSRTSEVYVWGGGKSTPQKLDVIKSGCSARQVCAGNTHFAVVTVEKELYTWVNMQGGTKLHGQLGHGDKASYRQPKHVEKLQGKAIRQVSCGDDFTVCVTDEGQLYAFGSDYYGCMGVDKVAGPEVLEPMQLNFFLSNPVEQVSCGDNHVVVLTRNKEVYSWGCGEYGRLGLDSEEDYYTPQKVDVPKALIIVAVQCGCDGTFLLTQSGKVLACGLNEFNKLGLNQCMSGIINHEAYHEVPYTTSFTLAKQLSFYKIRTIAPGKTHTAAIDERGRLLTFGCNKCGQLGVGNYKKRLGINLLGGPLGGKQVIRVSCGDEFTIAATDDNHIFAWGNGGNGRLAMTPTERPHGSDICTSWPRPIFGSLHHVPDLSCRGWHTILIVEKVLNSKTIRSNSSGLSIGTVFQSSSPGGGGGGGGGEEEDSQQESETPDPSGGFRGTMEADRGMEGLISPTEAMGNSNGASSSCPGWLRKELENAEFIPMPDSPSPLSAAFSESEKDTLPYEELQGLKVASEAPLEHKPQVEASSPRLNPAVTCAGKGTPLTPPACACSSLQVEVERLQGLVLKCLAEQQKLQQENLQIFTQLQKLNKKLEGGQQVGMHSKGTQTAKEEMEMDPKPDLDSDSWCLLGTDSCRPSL
# Sequence of Sphingosine kinase 1 (Homo sapiens) (Q9NYA1 whole entry): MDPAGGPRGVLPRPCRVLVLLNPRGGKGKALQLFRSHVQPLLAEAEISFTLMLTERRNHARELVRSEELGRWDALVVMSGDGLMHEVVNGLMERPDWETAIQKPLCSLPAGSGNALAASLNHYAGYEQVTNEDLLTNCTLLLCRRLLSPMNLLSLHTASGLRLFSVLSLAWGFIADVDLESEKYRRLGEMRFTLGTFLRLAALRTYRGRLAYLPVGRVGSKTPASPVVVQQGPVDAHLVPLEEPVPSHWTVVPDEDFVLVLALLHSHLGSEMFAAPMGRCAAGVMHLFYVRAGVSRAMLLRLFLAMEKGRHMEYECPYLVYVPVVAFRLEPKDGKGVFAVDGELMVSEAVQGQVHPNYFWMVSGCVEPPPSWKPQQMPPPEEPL
structure (smiles),measurement,setting,value
Cc1cc(O)cc(C)c1/C=C/c1cncc(C(=O)N(C)C)c1,inhibition,[1],-0.49%
same,inhibition,[2],-0.12%
same,inhibition,[3],0.05%
same,inhibition,[4],4.25%
same,inhibition,[5],5.95%
same,inhibition,[6],5.21%
same,inhibition,[7],9.29%
same,inhibition,[8],6.05%
same,inhibition,[9],2.23%
same,inhibition,[10],2.77%
same,inhibition,[11],2.2%
same,inhibition,[12],2.11%
same,inhibition,[13],5.18%
same,inhibition,[14],2.6%
same,inhibition,[15],3.87%
same,inhibition,[16],2.43%
same,inhibition,[17],0.38%
same,inhibition,[18],3.87%
same,inhibition,[19],4.65%
same,inhibition,[20],11.4%
